C diff HTS: inhibitors of Clostridium difficile growth | 0.25% of 86,000 active | Clostridium difficile clinical isolate growth, OD600, 24 h; hits give low values | AID 1259249 | growth activity, negative = inhibition, % at 16 µg/mL (by protocol);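 active = mean growth activity at or below -80% and every replicate also at or below -80%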;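 also: 0% = DMSO wells and -100% = levofloxacin 16 µg/mL wells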
Pf Dd2 inh: P. falciparum Dd2 growth inhibition. AID 1159554. SYBR Green, 72 h; hits give low values. 2.3% of 94,000 active. activity change, % at 10 µM; in the data active = activity change below about -80%
Tcruzi prolif: T. cruzi proliferation inhibition; 5.9% of 77,000 active; inhibition, % at 8.34 µM; T. cruzi beta-gal in NIH3T3, GalScreen luminescence, 90 h; AID 624255;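 active = mean inhibition above about 93%, with at least 55% of replicates each passing it, limit read from the data, passing the limit was not always enough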
Active calls of the source: *; ! = not confirmed by another sample. In the library only some 6.8% were active in any assay of this set; here they are far more common.

What do the screens show for `CCCNC(=O)N1CCC2(CC1)CN(Cc1ccc(F)cc1)[C@@H](CO)c1[nH]c3cc(OC)ccc3c12`?
C diff HTS: 2.8; Pf Dd2 inh: -88.1*

What do the screens show for `O=C(Nc1ccc(C(F)(F)F)cc1)N1C[C@@H]2N[C@H](C1)C2c1ccc(-c2cccnc2)cc1` (stereo partly specified)?
C diff HTS: -102.0*!; Pf Dd2 inh: -90.9*!

How did O=C(C1CCC1)N1CC2(C1)[C@H](c1ccccc1)[C@@H](CO)N2CCC(F)(F)F do in these assays?
C diff HTS: 0.6; Pf Dd2 inh: 25.8

What do the screens show for `C[C@@H]1CN([C@H](C)CO)S(=O)(=O)c2ccc(C#Cc3ccncc3)cc2O[C@H]1CN(C)S(=O)(=O)c1ccc(F)cc1`?
C diff HTS: 4.3; Pf Dd2 inh: -86.3*; Tcruzi prolif: 107.1

How did C[C@@H]1CN([C@@H](C)CO)S(=O)(=O)c2ccc(C#CC3CC3)cc2O[C@H]1CN(C)S(C)(=O)=O do in these assays?
C diff HTS: 2.1; Pf Dd2 inh: -27.5

How did CCC(=O)N1CCCCN2[C@H](CO)[C@H](c3ccc(C#Cc4cccnc4)cc3)[C@@H]2C1 do in these assays?
C diff HTS: -7.3; Pf Dd2 inh: 0.3; Tcruzi prolif: 86.9

How did C[C@@H]1CN([C@H](C)CO)S(=O)(=O)c2ccc(C#CC3CCCCC3)cc2O[C@H]1CN(C)C do in these assays?
C diff HTS: 26.3; Pf Dd2 inh: -58.7; Tcruzi prolif: 84.4

How did CCCNC(=O)N1CCC2(CC1)CN(Cc1cccc(F)c1)[C@@H](CO)c1[nH]c3cc(OC)ccc3c12 do in these assays?
C diff HTS: -2.4; Pf Dd2 inh: -79.1

How did C[C@@H]1CN([C@@H](C)CO)C(=O)c2cccc(NC(=O)C3CC3)c2O[C@@H]1CN(C)C(=O)Nc1ccc2c(c1)OCO2 do in these assays?
C diff HTS: -2.4; Pf Dd2 inh: -83.1*; Tcruzi prolif: 18.9

Results for C[C@H]1CN([C@@H](C)CO)C(=O)Cc2cc(NC(=O)CCN3CCOCC3)ccc2O[C@@H]1CN(C)C(=O)Nc1cccc2ccccc12 ?
C diff HTS: -0.3; Pf Dd2 inh: -0.1; Tcruzi prolif: -37.5

Results for COCC(=O)N1CC[C@@H]2[C@H]1c1cc(-c3ccc(OC)cc3)ccc1N(C)[C@H]2CO ?
C diff HTS: -6.1; Pf Dd2 inh: 19.6; Tcruzi prolif: 32.3

What do the screens show for `C[C@@H](NC(=O)C[C@@H]1C[C@@H]2c3cc(NC(=O)Nc4ccccc4F)ccc3O[C@@H]2[C@@H](CO)O1)c1ccccc1`?
C diff HTS: 5.4; Pf Dd2 inh: -47.6

Results for COc1ccccc1C#Cc1ccc([C@H]2[C@@H](CO)N3CCCCN(S(C)(=O)=O)C[C@@H]23)cc1 ?
C diff HTS: -1.3; Pf Dd2 inh: 20.2; Tcruzi prolif: 87.3

How did Cc1ccc(S(=O)(=O)N[C@@H]2C=C[C@@H](CC(=O)NCc3ccncn3)O[C@H]2CO)cc1 do in these assays?
C diff HTS: -0.4; Pf Dd2 inh: 12.2; Tcruzi prolif: 18.0

What do the screens show for `N#Cc1cccc(-c2ccc(C3[C@@H]4CN(C(=O)Nc5ccc(C(F)(F)F)cc5)C[C@H]3N4)cc2)c1` (stereo partly specified)?
C diff HTS: -93.5*; Pf Dd2 inh: -84.5*!

What do the screens show for `O=C(c1ccccc1F)N1CC(=O)N2[C@H](C1)[C@@H](c1ccc(-c3cccnc3)cc1)[C@@H]2CO`?
C diff HTS: -3.5; Pf Dd2 inh: -86.7*

Results for COc1ccc(NC(=O)N(C)C[C@H]2Oc3c(NC(=O)CCCCCC(=O)Nc4ccccc4N)cccc3C(=O)N([C@H](C)CO)C[C@H]2C)cc1 ?
C diff HTS: 5.3; Pf Dd2 inh: -86.7*

What do the screens show for `CC(C)CC#Cc1ccc2c(c1)O[C@H](CN(C)Cc1ccc3c(c1)OCO3)[C@@H](C)CN([C@H](C)CO)S2(=O)=O`?
C diff HTS: 12.0; Pf Dd2 inh: -74.2

Results for CC(C)NC(=O)N(C)C[C@H]1Oc2c(NC(=O)c3nc4ccccc4s3)cccc2C(=O)N([C@@H](C)CO)C[C@H]1C ?
C diff HTS: -2.6; Pf Dd2 inh: -72.2; Tcruzi prolif: 75.0
